MCL1 BIM primary – MCL1-BIM-BH3 interaction inhibition (human); GST-MCL1 / FITC-Bim-BH3 fluorescence polarization; inhibition, % at 10.9 µM; 320,000 tested, 0.68% active;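 active = inhibition above the mean inhibition of all tested compounds plus 3 SD, set per campaign, cut at about 40% in these data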;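 also: higher means more loss of mP so more displacement of Bim peptide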
BCLXL inh – Bcl-xL (human) inhibition; Q07817; 320,000 tested, 0.7% active; inhibition, % at 10.9 µM; GST-Bcl-xL / FITC-Bim BH3 peptide fluorescence polarization;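 active = inhibition above the mean of all tested compounds plus 3 SD, cutoff set per campaign, cut at about 30% in these data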;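 also: inhibitors lower millipolarization by displacing the labeled peptide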
Yeast superoxide – caloric restriction mimetics inhibiting age-related superoxide in yeast | S. cerevisiae aged cells, superoxide DHE fluorescence; stronger effect = lower value | superoxide response (% of plate mean), % at 10 µM | 330,000 tested, 0.18% active | AID 2690;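 active = superoxide response under a set limit, about three screen SD below normal, cut at about 65% in these data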;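 also: yeast aged for seven days with compound at 30 °C before DHE staining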
MEX-5 binding – C. elegans MEX-5 TCR-2 RNA binding activity | Q9XUB2 | MEX-5/FITC-TCR2 RNA binding, fluorescence polarization; stronger effect = lower value | activity score (negative = inhibition of binding), % at 10 µM | 300,000 tested, 0.38% active | AID 1832;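 active = inhibition past about -25% in most replicates, and total fluorescence under double the plate's negative control median, limit read from the data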
GLD-1 TGE inh – GLD-1-TGE RNA interaction inhibition (C. elegans) | Q17339 | purified GLD-1 + fluorescein TGE RNA, fluorescence polarization | inhibition, % at 5.96 µM | 320,000 tested, 0.44% active;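 active = percent inhibition above a per-plate cutoff, the plate mean of test compounds plus 3 SD, cut at about 30% in these data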
LANA-H2A inh – blocks KSHV LANA binding to histone H2A/H2B. Q9QR71. cell-free LANA-H2A/H2B peptide, fluorescence polarization. inhibition, % (no concentration beside the values). 320,000 tested, 0.6% active; in the data active = inhibition mostly above about 10%, no sharp cut-off; inactive = mostly below about 6.7%
Hits are given with their value; 0 = inactive; ? = inconclusive; - = no result given; ! = a repeat was not active. Rows were chosen to be rich in hits. Some 1.9% of all compounds tested hit in one or more screens of this group.

SMILES	MCL1 BIM primary	BCLXL inh	Yeast superoxide	MEX-5 binding	GLD-1 TGE inh	LANA-H2A inh
Cc1ccc(-c2nc(CS(=O)CC(=O)NCc3ccc4c(c3)OCO4)c(C)o2)cc1 (stereo unspecified)	0	0	0	0	0	0
COC(=O)CCC(=O)OC1(C)C(=O)C=C2C=C(C3CC3)N(CCCCO)C=C2C1=O (stereo unspecified)	0	0	0	0	0	0
O=C(COC(=O)c1ccccn1)Nc1ncc(C(F)(F)F)cc1Cl	0	0	0	0	0	0
CC(C)C(C)NC(=O)CN1C(=O)NC2(CCCCCC2)C1=O (stereo unspecified)	0	0	0	0	0	0
CCn1c(C)cc(=S)c2ccccc21	0	0	0	-51.9	0	0
Nc1c(N2CCCC2)cc(Cl)c2nonc12	0	50	0	0	0	0
O=C(Nc1ccccc1N1CCOCC1)c1ccc([N+](=O)[O-])s1	-	-	0	-	0	0
N#CC1(NC(=O)COc2ccc(C(N)=O)cc2)CCCC1	-	-	0	-	0	0
CC1CC(C)CN(C(=O)COC(=O)COc2ccccc2C#N)C1 (stereo unspecified)	0	0	0	-	0	0
Cn1c(N)c(C(c2ccccc2)c2c(N)n(C)c(=O)n(C)c2=O)c(=O)n(C)c1=O	0	0	0	0	0	29
Cc1ncc(CN2CCC(CO)(CCc3ccccc3)CC2)s1	0	0	0	0	0	16.3
Cc1csc(NC(=O)c2cccc([N+](=O)[O-])c2C(=O)O)n1	0	0	0	0	0	0
CCCCOc1ccccc1N	0	0	0	0	0	0
CCO[C@H]1OC(C(=O)NCc2nc3ccccc3[nH]2)=C[C@@H](C2CCCCC2)[C@@H]1CCCO	0	0	0	0	0	18.0
O=C1CN(C(=O)CSc2ccccn2)c2ccccc2N1	-	-	0	-	0	0
Cc1ccc(C(=O)NCC(=O)N2CCN(c3ncccn3)CC2)s1	0	0	0	0	0	18
CC(=O)Nc1ccc(C(=O)NC2CCCC2)cc1	0	0	0	-	0	0
Cc1nc(N[C@@H](Cc2c[nH]c3ccccc23)C(=O)O)c2oc3ccccc3c2n1	0	0	0	-	0	18.5
CC1(OC(=O)c2ccc(Cl)nc2)C(=O)C=C2C=C3CCCN3C=C2C1=O (stereo unspecified)	0	0	0	-	0	0
CN(C)Cc1c(O)ccc2c(=O)c(-c3ccc(Cl)cc3)coc12	0	0	0	0	0	0
CC(NC(=O)Nc1ccc([N+](=O)[O-])cc1)C(c1cccs1)N1CCCC1 (stereo unspecified)	0	52	0	0	0	0
CN1C(=O)N(C)C2C1NC(=O)N2C (stereo unspecified)	0	0	0	0	0	0
COc1cccc(-c2noc(C3CCCN(C(=O)Cc4ccccc4)C3)n2)c1 (stereo unspecified)	0	0	0	0	0	11
O=C(NCCc1nc2ccccc2[nH]1)/C(=C/c1ccco1)NC(=O)c1ccccc1Br	0	0	0	0	0	14
CCOc1ccc(NC(=O)N(c2ccccc2)c2ccccc2)cc1	0	0	0	0	0	0
SMILES	MCL1 BIM primary	BCLXL inh	Yeast superoxide	MEX-5 binding	GLD-1 TGE inh	LANA-H2A inh
CC(C)(Oc1ccc(Cl)cc1)C(=O)NCC1CCCO1 (stereo unspecified)	0	0	0	0	0	0
CCOc1ccc(-c2c(C#N)c(N)nc3sc(C(=O)c4ccccc4)c(N)c23)cc1	0	0	0	?	0	11.0
O=[N+]([O-])c1ccc(/C=N/Nc2ncccc2[N+](=O)[O-])s1	0	0	0	0	0	0
CC(=O)C1(C)OC(N)=C(C#N)C(c2ccccc2)C1(C#N)C#N (stereo unspecified)	0	43	0	0	0	0
O=C(Nc1ccc2c(c1)OCO2)C1CC(c2ccccc2Cl)=NO1 (stereo unspecified)	0	0	0	0	0	0
COC/C=C/C1=CC2=CC(=O)C(C)(OC(=O)c3cccs3)C(=O)C2=CO1 (stereo unspecified)	0	0	0	0	0	0
COc1ccc(CNC2CCCc3ccccc32)cc1OC (stereo unspecified)	0	0	0	-	0	31
O=C(O)C1Nc2c(C(F)(F)F)ccc(Cl)c2C2C=CCC12 (stereo unspecified)	48	38	0	0	0	0
